The whole screen tested about 17,000 compounds, of which about 75 (0.4%) were called active.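 The calls were made as follows: active = compounds whose four printed spots each glow above background more than chance allows, each with a p-value under 7%; inactive = the rest.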 The entries come from a sample that favours actives as a whole.

In this assay the test system is mutant tumor protein p53 (GST-tagged), Homo sapiens. Briefly: binders of human mutant p53, primary screen, biochemical, small molecule microarray, anti-GST fluorescence (AID 624136). To be noted: small molecule microarray binding.
Take `C[C@@H]1CN([C@H](C)CO)C(=O)c2cccc(NC(=O)Nc3ccc(F)cc3)c2O[C@@H]1CN(C)Cc1ccc(C(F)(F)F)cc1`: the outcome was inactive.

Regarding `O=C(NCc1cccnc1)c1cnn2c(C(F)F)cc(-c3ccccc3)nc12`, the call was inactive.

`CNC[C@H]1OCCCC[C@@H](C)Oc2ccc(NC(=O)c3ccncc3)cc2C(=O)N([C@H](C)CO)C[C@H]1C`: the compound was called inactive.

As to `Cn1nnc2cc(C(=O)N(CCO)c3ccccc3)ccc21`, the call was inactive.

As for `C[C@@H]1CN([C@@H](C)CO)C(=O)Cc2cc(NC(=O)Cc3cn(C)c4ccccc34)ccc2O[C@H]1CN(C)Cc1ccc(C(=O)O)cc1`, the outcome was inactive.

Regarding `Cc1noc(C)c1S(=O)(=O)Nc1cccc2c1O[C@H](CN(C)Cc1ccc(C(F)(F)F)cc1)[C@H](C)CN([C@@H](C)CO)C2=O`, the compound was called inactive.

With `CC(=O)Nc1ccccc1-c1cn(CC(=O)N2CCOCC2)nn1`, the compound was classed as inactive.

Regarding `CCCN(C)C[C@@H]1OCCCC[C@H](C)Oc2ccc(NS(=O)(=O)c3ccc(C)cc3)cc2C(=O)N([C@H](C)CO)C[C@@H]1C`, the call was inactive.

`Cc1noc(C)c1NC(=O)Nc1ccc2c(c1)C(=O)N([C@@H](C)CO)C[C@H](C)[C@@H](CN(C)C)O2`: the result was inactive.

Regarding `C[C@@H]1CN([C@@H](C)CO)C(=O)c2cc(N(C)C)ccc2O[C@@H](C)CCCCO[C@@H]1CN(C)C(=O)CCC(F)(F)F`, the outcome was inactive.

With `CC(C)NC(=O)Nc1ccc2c(c1)C(=O)N([C@H](C)CO)C[C@H](C)[C@@H](CN(C)C(=O)CCCN(C)C)OCCCC[C@@H](C)O2`, the compound was called inactive.

`Cc1noc(C)c1S(=O)(=O)Nc1ccc2c(c1)CC(=O)N([C@@H](C)CO)C[C@H](C)[C@H](CN(C)C(=O)Nc1ccccc1)O2`: the compound was called inactive.

For the compound `CC(C)NC(=O)N(C)C[C@@H]1OCCCC[C@@H](C)Oc2ccc(NC(=O)CCCN(C)C)cc2C(=O)N([C@@H](C)CO)C[C@@H]1C`, the compound was classed as inactive.

Take `COc1ccc(S(=O)(=O)Nc2ccc3c(c2)C(=O)N([C@@H](C)CO)C[C@@H](C)[C@H](CN(C)S(=O)(=O)c2cccs2)O3)cc1`: the result was inactive.

On to `COc1ccc(NC(=O)N(C)C[C@H]2Oc3ccc(NS(=O)(=O)c4ccc(C)cc4)cc3C(=O)N([C@@H](C)CO)C[C@H]2C)cc1`, for which the compound was called inactive.

Regarding `COc1ccc(C(=O)CCC(=O)Nc2cccnc2)c(OC)c1`, the result was inactive.

For `C[C@H](CO)N1C[C@H](C)[C@H](CN(C)S(=O)(=O)c2cccs2)OCCCC[C@H](C)Oc2ccc(NC(=O)CCCN(C)C)cc2C1=O`, the result was inactive.

`CCOC(=O)c1c(CN2CCOCC2)nc2c3ccccc3ccn12`: the outcome was inactive.

Take `CS(=O)(=O)N(CC(=O)Nc1ccc(F)c(F)c1)c1ccccc1F`: the outcome was inactive.

With `COC(=O)c1ccccc1NC(=O)Cc1coc2cc(C)cc(C)c12`, the call was inactive.

As to `COc1ccc(-c2nnc(SCC(=O)Nc3c(C)n[nH]c3C)n2-c2ccccc2)cc1OC`, the compound was classed as inactive.

In the case of `C[C@H]1CN([C@@H](C)CO)C(=O)Cc2cc(NC(=O)c3ccncc3)ccc2O[C@@H]1CN(C)C(=O)Nc1ccccc1`, the outcome was inactive.

For the compound `C[C@@H]1CCCCO[C@H](CN(C)Cc2ccc3c(c2)OCO3)[C@@H](C)CN([C@H](C)CO)C(=O)c2cc(N(C)C)ccc2O1`, the call was inactive.

As to `O=C1N(CCS(=O)(=O)c2ccccc2)Cc2ccccc2[C@H]2OC(c3ccc(OCCCO)cc3)=N[C@@]12CCS(=O)(=O)c1ccccc1`, the call was inactive.

Consider `C[C@H](CO)N1C[C@H](C)[C@H](CN(C)C(=O)Nc2ccc(F)cc2)Oc2ccc(NC(=O)Cc3cn(C)c4ccccc34)cc2CC1=O`, for which the compound was called inactive.

Turning to `C[C@H](CO)N1C[C@H](C)[C@H](CN(C)S(=O)(=O)c2ccc(Cl)cc2)Oc2c(NS(C)(=O)=O)cccc2C1=O`, the compound was called inactive.

For the compound `C[C@@H]1CN([C@@H](C)CO)C(=O)c2cc(NC(=O)Cc3ccccc3)ccc2O[C@H]1CN(C)CC1CC1`, the compound was classed as inactive.

With `C[C@H]1CN([C@@H](C)CO)C(=O)c2cc(NC(=O)NC3CCCCC3)ccc2O[C@@H]1CN(C)C(=O)Nc1cccc2ccccc12`, the compound was classed as inactive.

As for `COc1ccccc1-c1nnc(SCC(=O)Nc2ccccc2)o1`, the call was inactive.

`C[C@@H]1CN([C@H](C)CO)C(=O)c2cc(NS(=O)(=O)c3ccccc3)ccc2O[C@@H](C)CCCCO[C@H]1CN(C)C(=O)C1CCCCC1`: the call was inactive.

For the compound `Cc1ccc(S(=O)(=O)N(C)CC(=O)Nc2ccc(C#N)cc2)cc1`, the call was inactive.

As to `C[C@H]1CN([C@@H](C)CO)C(=O)c2cccc(NC(=O)Nc3cccc4ccccc34)c2O[C@@H]1CN(C)C(=O)NC1CCCCC1`, the outcome was inactive.

Consider `C[C@H](CO)N1C[C@H](C)[C@H](CN(C)S(=O)(=O)c2cccs2)Oc2c(NS(=O)(=O)c3ccc(Cl)cc3)cccc2C1=O`, for which the call was inactive.

For the compound `O=C(C1=C[C@H](c2csc3ccccc23)C[C@H](OCc2ccc(CO)cc2)O1)N1CCCCC1`, the outcome was inactive.

Consider `C[C@@H]1CN([C@H](C)CO)C(=O)Cc2cc(NC(=O)Nc3ccc(F)cc3)ccc2O[C@@H]1CN(C)Cc1ccc2c(c1)OCO2`, for which the compound was called inactive.

Turning to `C[C@@H]1CN([C@@H](C)CO)C(=O)Cc2cc(NS(=O)(=O)c3ccc(Cl)cc3)ccc2O[C@H]1CN(C)CC1CCCCC1`, the compound was classed as inactive.

On to `CNC[C@@H]1Oc2ncc(-c3ccc(F)cc3)cc2C(=O)N([C@H](C)CO)C[C@@H]1C`, for which the compound was classed as inactive.

As for `CCNc1nc(NCC)nc(OCC#N)n1`, the compound was called inactive.

Regarding `CO[C@@H]1[C@@H](OC(N)=O)[C@@H](O)C(Oc2ccc3c(O)c(NC(=O)c4ccc(O)c(CC=C(C)C)c4)c(=O)oc3c2C)OC1(C)C` (stereo not given in full), the outcome was inactive.

Turning to `COc1ccc2ncnc(NCc3ccc4c(c3)OCO4)c2c1`, the call was inactive.

For `COc1ccc(S(=O)(=O)Nc2ccc3c(c2)CC(=O)N([C@H](C)CO)C[C@H](C)[C@H](CN(C)Cc2ccc(C(F)(F)F)cc2)O3)cc1`, the compound was called inactive.

Turning to `C[C@H]1CN([C@@H](C)CO)C(=O)Cc2cc(NC(=O)NC3CCCCC3)ccc2O[C@H]1CN(C)S(=O)(=O)c1cccs1`, the call was inactive.

Turning to `COc1ccc(CN(C)C[C@H]2Oc3c(NC(=O)c4cnccn4)cccc3C(=O)N([C@H](C)CO)C[C@@H]2C)cc1`, the compound was classed as inactive.

For `COc1cc(CCC(=O)O)oc(=O)c1`, the result was inactive.

As to `C[C@H](CO)N1C[C@H](C)[C@@H](CN(C)C(=O)Nc2ccc3c(c2)OCO3)Oc2ccc(NS(=O)(=O)c3ccc(Cl)cc3)cc2C1=O`, the call was inactive.

The values above are taken from PubChem BioAssay AID624136 (Broad Institute, 2012).
